Reference: PubChem BioAssay AID720706 (Broad Institute, 2013)
In all, about 350,000 compounds went through this assay and about 5,500 (1.6%) were called active. The sample holds actives, similar compounds and a random draw of the others, so the mix is not that of the screen.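 Rule for the calls: active = significant combined selectivity score with lowered wild-type GFP, culture density cut under 30%, mutant RFP and density less affected; inactive = any of these conditions unmet.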

Experiment: reduced GFP signal of wild-type E. coli, primary screen, bacterial rRNA inhibitor project, GFP/RFP fluorescence, OD600, single point (AID 720706)
Conditions: E. coli WT GFP vs humanized-ribosome RFP mutants, 24 h; GFP signal change (wild-type ribosome): stronger effect = lower value, DMSO median 0, no signal -100; OD600 change: measured here: OD600 growth, DMSO median 0, no signal -100; RFP signal change: measured here: RFP humanized mutant strains, DMSO median 0, no signal -100, concentration not given here

| Structure (SMILES) | GFP signal change (wild-type ribosome) | OD600 change | RFP signal change |
| --- | --- | --- | --- |
| CCC(=O)N1CC(=O)N2[C@@H](CO)[C@H](c3ccc(C#CC4CCCC4)cc3)[C@@H]2C1 | 1.66% (inactive) | -3.78% | -1.59% |
| COCCCNc1ccn2nc(-c3ccc(CC(C)C)cc3)cc2n1 | -26.9% (inactive) | -34.5% | 0.31% |
| CCCS(=O)(=O)N1CCC(CCOc2ccccc2)(C(=O)OCC)CC1 | -17.9% (inactive) | -32.1% | -4.54% |
| CCCNC(=O)N1C[C@H]2[C@@H](c3ccccc31)[C@H](CO)N2C(=O)NC(C)C | 2.8% (inactive) | 10.8% | 1.99% |
| C[C@@H]1CCCCO[C@@H](CN(C)S(=O)(=O)c2cccs2)[C@H](C)CN([C@H](C)CO)C(=O)c2cc(NC(=O)CCCN(C)C)ccc2O1 | 0.863% (inactive) | 4.81% | -0.962% |
| CSc1ccc(CNCCN2CCOCC2)cc1 | 6.43% (inactive) | 16.1% | -0.625% |
| COc1ccc(O)c(C(=O)c2cnc3c(c2)c(-c2ccc(F)cc2)c(C#N)c(=O)n3C)c1 | -17% (active) | 6.31% | 1.18% |
| COc1cccc(Cn2cc(/C=N/NC(=O)c3cc(O)cc(O)c3)c3ccccc32)c1 | -27.3% (active) | -17.9% | 2.51% |
| c1ccc(C(=NNc2nc3ccccc3s2)c2ccccn2)cc1 | -3.87% (inactive) | -7.96% | 1.5% |
| Oc1ccc(/C=N/N(Cc2ccccc2)c2ccccc2)cc1 | -13.9% (inactive) | -1.62% | 0.2% |
| COc1cccc(OC)c1C(=O)NC(=S)NCc1ccco1 | 10.3% (inactive) | 5.07% | -0.715% |
| CC(C)c1ccc(NC(=O)C2CCCN(S(=O)(=O)c3cccnc3)C2)cc1 (stereo not drawn) | -15.6% (inactive) | -14.1% | -1.15% |
| O=C(NCC1CC1)[C@@H]1[C@@H](CO)[C@@H]2Cn3c(ccc(-c4ccncc4)c3=O)[C@H]1N2Cc1nccs1 | 2.96% (inactive) | 4.86% | -1.83% |
| O=C(C[C@H]1C[C@H]2c3cc(NC(=O)NC4CCCC4)ccc3O[C@H]2[C@@H](CO)O1)NCc1ccc(-c2ccccc2)cc1 | -1.74% (inactive) | -6.28% | 2.06% |
| COc1ccc(-n2cc(CN(C)Cc3n[nH]c(=O)[nH]3)c(-c3cccc(F)c3)n2)cc1 | -10.8% (inactive) | -14.6% | -0.58% |
| COc1ccc(CN2CCCCN3[C@H](C2)[C@H](c2ccc(-c4ccc(OC)cc4)cc2)[C@@H]3CO)cc1 | 0.651% (inactive) | 2.56% | 3.41% |
| Cc1cccc(OCC(=O)NC(=S)Nc2ccccc2N2CCOCC2)c1 | -22.8% (active) | -9.72% | 1.75% |
| O=C(C1CCCCC1)N1CC(=O)N2[C@H](CO)[C@H](c3ccc(-c4ccccc4F)cc3)[C@H]2C1 | -9.7% (inactive) | -39.9% | 0.225% |
| Cc1nn(-c2ccccc2)c(Cl)c1/C=C/C(=O)c1ccc(O)cc1 | -25.9% (active) | -19.6% | -0.656% |
| CCCCCn1nnnc1C1c2ccccc2C(=O)N1Cc1ccco1 (stereo not drawn) | -4.73% (inactive) | -2.58% | -0.015% |
| CCOc1ccc(C(C)=O)cc1COC(=O)c1cnc(Cl)c(Cl)c1 | 4.75% (inactive) | 3.34% | -2.34% |

| Structure (SMILES) | GFP signal change (wild-type ribosome) | OD600 change | RFP signal change |
| --- | --- | --- | --- |
| Cc1cc(C)cc(NC(=O)c2cccc(NC(=O)C3C4CC5OC(=O)C3C5C4)c2)c1 (stereo not drawn) | -21.2% (active) | -14.4% | 6.04% |
| O=C(/C=C/c1ccc(OCc2c(F)cccc2Cl)cc1)N1CCOCC1 | -49% (inactive) | -72.9% | -13.9% |
| C[C@@H]1CN([C@@H](C)CO)C(=O)c2cccc(N(C)C)c2O[C@@H]1CN(C)S(C)(=O)=O | 0.068% (inactive) | 11.7% | 1.6% |
| Cc1nc(-c2ccc([N+](=O)[O-])cc2)c(-c2ccccc2)o1 | -32% (active) | -14.4% | 13.4% |
| O=C(Nc1ccc(F)cc1)N1CC(=O)N2[C@H](CO)[C@H](c3ccc(C#Cc4ccccc4)cc3)[C@H]2C1 | -32.4% (inactive) | -57.1% | 29% |
| CCc1cccc(C)c1N1C(=O)CN(Cc2ccccc2)C1=S | 1.91% (inactive) | -44.9% | -8.39% |
| Cc1ccccc1-c1ccc([C@H]2[C@@H](CO)N3C(=O)CN(C(=O)c4cccnc4)C[C@@H]23)cc1 | 3.51% (inactive) | 8.18% | -0.0435% |
| C(=N\Nc1ccc2ccccc2n1)/c1ccc2c(c1)OCO2 | -21.9% (active) | 16.6% | -0.634% |
| COc1ccc2c3c([nH]c2c1)[C@@H](CO)N(C(=O)C1CC1)CC31CCN(Cc2nccs2)CC1 | -6.7% (inactive) | -0.445% | -3.97% |
| COC(=O)c1c(C)oc(C)c1S(=O)(=O)Nc1ccc(C(C)C)cc1 | -28.4% (active) | -12.4% | -2.19% |
| Cc1ccc(OCCCn2c(=O)oc3ccccc32)cc1 | -33.5% (active) | -20.9% | -1.83% |
| C[C@H](CO)N1C[C@H](C)[C@H](CN(C)C(=O)C2CC2)Oc2cc(-c3cccnc3)ccc2S1(=O)=O | -1.18% (inactive) | 3.4% | 0.533% |
| O=C(COC(=O)Cc1ccc(Br)cc1)Nc1c(F)c(F)c(F)c(F)c1F | -24.2% (active) | -11.5% | 3.44% |
| O=C(Cc1cccs1)N/N=C/c1ccc(OCc2ccccc2)cc1 | 6.88% (inactive) | -2.65% | -8.12% |
| O=C(N[C@@H](Cc1ccccc1)C(=O)OCc1ccccc1)c1nc[nH]c1C(=O)N[C@@H](Cc1ccccc1)C(=O)OCc1ccccc1 | 8.68% (inactive) | 15.5% | -0.702% |
| C[C@@H]1CCCCO[C@H](CN(C)C(=O)NC2CCCCC2)[C@@H](C)CN([C@H](C)CO)C(=O)c2cc(NC(=O)CCC(F)(F)F)ccc2O1 | -0.169% (inactive) | -3.94% | -2.49% |
| CS(=O)(=O)N1CC2(C1)[C@H](c1ccccc1)[C@@H](CO)N2C(=O)c1ccccc1 | -2.24% (inactive) | 8.82% | -1.96% |
| Cc1cccc(NC(=S)NCCc2ccc(Cl)cc2)c1C | -5.8% (inactive) | -24.2% | 6.65% |
| COCC(=O)N1CC(=O)N2[C@@H](CO)[C@@H](c3ccc(C#CC(C)C)cc3)[C@@H]2C1 | -0.482% (inactive) | 2.33% | -1.33% |
| COc1ccc(NC(=O)Nc2cccc3c2O[C@@H](CN(C)S(=O)(=O)c2cn(C)cn2)[C@H](C)CN([C@@H](C)CO)C3=O)cc1 | -1.33% (inactive) | -1.5% | -0.415% |
| CS(=O)(=O)N1CCc2cc(C(=O)Nc3ccccc3)ccc21 | 5.39% (inactive) | 2.75% | 3.33% |

| Structure (SMILES) | GFP signal change (wild-type ribosome) | OD600 change | RFP signal change |
| --- | --- | --- | --- |
| COc1ccc2c3c(n(C)c2c1)[C@@H](CO)NCC31CN(S(=O)(=O)c2cccc(C)c2)C1 | -1.82% (inactive) | -19.1% | 1.9% |
| COc1ccc(Cn2c(=O)oc3ccccc32)cc1 | -5.68% (inactive) | 1.5% | 2.85% |
| COc1ccc(S(=O)(=O)Nc2ccc3c(c2)C(=O)N([C@H](C)CO)C[C@@H](C)[C@@H](CN(C)CC2CCCCC2)O3)cc1 | 3.31% (inactive) | -3.13% | -1.7% |
| O=S(=O)(c1ccccc1)N1CC[C@@H]2[C@H]1c1cc(C#Cc3cccc(F)c3)ccc1N[C@@H]2CO | -1.75% (inactive) | 20.2% | -0.35% |
| Cc1cccc(CSc2nc3c(c(=O)n2C)SCC3)c1 | -33.5% (active) | -21% | -2.49% |
| CCCNC(=O)N1CC(=O)N2[C@H](C1)[C@@H](c1ccc(C#Cc3ccccc3)cc1)[C@@H]2CO | -41.7% (inactive) | -70.4% | -0.11% |
| O=C(NCCc1csc(-c2ccccc2)n1)c1ccccc1F | -24.5% (active) | -9.12% | 10.4% |
| O=C(Nc1cccc([N+](=O)[O-])c1)N1CCc2ccccc2C1 | -21.9% (active) | -13.6% | -7.36% |
| COc1ccc2c3c(n(C)c2c1)[C@@H](CO)NCC31CCN(CC2CC2)CC1 | 8.18% (inactive) | 22.6% | -3.19% |
| COc1ccc(S(=O)(=O)Nc2ccc3cn[nH]c3c2)cc1[N+](=O)[O-] | 3.58% (inactive) | 9.25% | -2.09% |
| CO[C@@H]1CN(C)C(=O)c2cc(NS(=O)(=O)c3ccc(C)cc3)ccc2OC[C@H](C)N(Cc2nccs2)C[C@@H]1C | -2.96% (inactive) | -14.7% | 7.3% |
| Cc1ccc(SC(C)C(=O)NCc2ccc(F)cc2)cc1 (stereo not drawn) | 7.25% (inactive) | 3.19% | -0.85% |
| Cc1[nH]n(C)c(=O)c1C(=O)c1c(-c2c(Cl)cccc2Cl)noc1C | 23.4% (inactive) | 10.3% | 1.84% |
| CCC(C)N(C)C1CCN(C(=S)Nc2ccc(OC)cc2)CC1 (stereo not drawn) | 6.68% (inactive) | -2.86% | -3.62% |
| C[C@@H]1CN([C@H](C)CO)C(=O)c2cccc(NC(=O)C3CC3)c2O[C@@H]1CN(C)C(=O)Nc1ccccc1 | 4.57% (inactive) | 10.7% | -0.0555% |
| CCOC(=O)C1C(=O)NCC1c1ccccc1 (stereo not drawn) | 8.68% (inactive) | -9.73% | 1% |
| C=C(C)COc1ccc(-c2ncncc2-c2ccc(OC)cc2)c(O)c1 | -11.6% (inactive) | -10.7% | -1.31% |
| Cc1ccc(S(=O)(=O)NCCCn2ccnc2)cc1C(=O)NC(C)C | 10.7% (inactive) | 7.94% | -1.51% |
| O=c1oc(-c2ccccc2NS(=O)(=O)c2ccc(Cl)cc2)nc2ccccc12 | -33.6% (active) | -24.4% | 0.207% |
